# Compounds with a hit are over-represented: about 12% of the library has one in this group of screens.
# Sfp inh: blocks B. subtilis Sfp PPTase activity; 310,000 tested, 3.5% active; Q9F4F7; AID 1490; Biochemical Sfp PPTase activity, qHTS; Potency, µM, without a hit: largest response in the series, negative = inhibition, most hits filed as inhibitors;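 also: the enzyme is Sfp with the accession as filed and its product quenches rhodamine fluorescence; 0% = enzyme reaction without inhibitor and -100% = no enzyme wells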
#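 Fluorescence-quenching assay with 15 nM Sfp, 5 uM rhodamine-CoA and 12.5 uM BHQ-2-labelled ybbR peptide in pH 7.6 Hepes/MgCl2 buffer. Enzyme was pre-incubated with compound for 15 min at room temperature. Rate was taken from the 30-min fluorescence change (525/598 nm).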
# L3MBTL1 block: blocks human L3MBTL1. Q9Y468. AlphaScreen L3MBTL1–H3K9me1 peptide binding. Potency, µM (highest dose often 57.1 µM), without a hit: top-dose activity, negative = inhibition, hits mostly inhibitors. 230,000 tested, 0.66% active. AID 485360; also: % is scaled to controls: 0 for no effect and ±100 for the full control effect; nearly all actives have a fitted effect of over 60% in size
# Target sequence (Q9Y468 whole entry, looked up): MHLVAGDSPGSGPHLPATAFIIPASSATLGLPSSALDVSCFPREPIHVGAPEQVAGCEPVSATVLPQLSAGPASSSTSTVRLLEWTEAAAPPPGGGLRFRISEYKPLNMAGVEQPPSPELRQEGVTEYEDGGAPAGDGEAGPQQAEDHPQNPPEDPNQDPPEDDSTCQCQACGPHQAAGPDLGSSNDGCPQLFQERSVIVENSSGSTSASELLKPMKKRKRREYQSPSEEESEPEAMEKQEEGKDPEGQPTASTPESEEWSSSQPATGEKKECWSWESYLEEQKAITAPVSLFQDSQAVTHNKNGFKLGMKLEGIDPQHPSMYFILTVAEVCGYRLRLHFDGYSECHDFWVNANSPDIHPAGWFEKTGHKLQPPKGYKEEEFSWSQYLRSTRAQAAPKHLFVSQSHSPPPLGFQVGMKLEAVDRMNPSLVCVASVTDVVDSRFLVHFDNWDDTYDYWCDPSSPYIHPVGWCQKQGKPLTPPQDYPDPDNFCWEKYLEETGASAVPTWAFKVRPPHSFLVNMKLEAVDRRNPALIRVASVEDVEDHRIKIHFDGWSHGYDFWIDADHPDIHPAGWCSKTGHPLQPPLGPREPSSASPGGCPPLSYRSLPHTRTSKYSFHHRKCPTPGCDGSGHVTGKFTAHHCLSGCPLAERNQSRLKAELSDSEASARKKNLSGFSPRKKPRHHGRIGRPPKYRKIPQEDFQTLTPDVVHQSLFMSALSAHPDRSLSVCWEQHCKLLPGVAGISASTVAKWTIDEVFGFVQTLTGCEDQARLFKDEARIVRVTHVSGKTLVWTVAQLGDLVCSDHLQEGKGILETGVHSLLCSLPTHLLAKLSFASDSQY
#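 AlphaScreen proximity signal between nickel-chelate acceptor and streptavidin donor beads (final 10 ug/mL) reports binding of 50 nM L3MBTL1 to 75 nM biotin-H3 K9me1 peptide; complex incubated with compounds 30 min at room temperature; cefsulodin titration as control.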
# HP1b binding inh: blocks HP1-beta chromodomain binding to methylated histone tails. Potency, µM (doses to about 114 µM), inactives show at the top dose activity change, negative = inhibition, most hits filed as inhibitors. 390,000 tested, 0.56% active. AlphaScreen HP1-beta / biotin-H3K9me3 peptide binding. P83916; also: nearly all actives have a fitted effect of over 70% in size
#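 Compound inhibition of the preformed complex between 50 nM HP1-beta and 50 nM biotinylated H3K9me3 peptide was read by AlphaScreen. Buffer was PBS pH 7.4 with 0.01% Tween-20. Incubations ran 30 min at room temperature, with 10 ug/mL donor/acceptor beads.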
# JMJD2A Tudor: inhibitors of human JMJD2A Tudor domain; O75164; AlphaScreen JMJD2A-Tudor / H3K4me3 peptide binding; Potency, µM (series often up to 114 µM), inactives show top-dose activity change, negative = inhibition, most hits filed as inhibitors; 390,000 tested, 4.4% active; AID 504339; also: % is scaled to controls: 0 for no effect and ±100 for the full control effect; nearly all actives have a fitted effect of over 50% in size
# BAZ2B inh: blocks human BAZ2B. Q9UIF8. AlphaScreen BAZ2B-H3K14Ac peptide displacement. Potency, µM (doses to about 114 µM), for the others: top-dose activity change, negative = inhibition, most hits filed as inhibitors. 360,000 tested, 4.4% active. AID 504333; also: % is scaled to controls: 0 for no effect and ±100 for the full control effect; nearly all actives have a fitted effect of over 60% in size
#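 AlphaScreen luminescence quantifies BAZ2B engagement of H3K14Ac peptide; the protein and biotinylated peptide are both at 50 nM final, buffer PBS pH 7.4 with 0.01% Tween-20, all steps at room temperature.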
# G9a block: G9a (human) methyltransferase inhibition; Q96KQ7; G9a H3K9 monomethylation, AlphaScreen, 2 h; Potency, µM (series often up to 102 µM), for the others: top-dose activity, negative = inhibition, usual class: inhibitors; 350,000 tested, 8.8% active; also: % is scaled to controls: 0 for no effect and ±100 for the full control effect; nearly all actives have a fitted effect of over 75% in size
#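 Methyltransferase reactions run at room temperature for 2 h (20 nM enzyme, 500 nM biotin-H3K9 peptide, 20 uM SAM) after a 15 min compound preincubation; product detected by AlphaScreen beads and anti-H3K9me1 antibody.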
# Numbers without * were called inactive; u = inconclusive; x = no result shown; ! = repeats disagree; [ ] = dose if it differs, or a comment. Calls follow the shape of the dose curve; as a rule, active = well fitted curve in the direction sought with a large enough effect; inconclusive = small, poorly fitted or top-dose-only effect, or another doubt; inactive = no such curve, though single readings can be large; an effect the other way counts as inactive or inconclusive. Potency is read from the fitted curve at half-maximal effect.
SMILES,Sfp inh,L3MBTL1 block,HP1b binding inh,JMJD2A Tudor,BAZ2B inh,G9a block
O=C(O)c1ccc(Nc2nc3ccc(Cl)cc3[nH]2)cc1,-24.9%,-1.3%,3.2%,u,u,44.7µM*
CCCc1cc(=O)[nH]c(SCC(=O)N2CCN(S(=O)(=O)c3ccc(Cl)cc3)CC2)n1,-2.5%,5.6%,30.6%,-3.2%,11.8%,-0.2%[59 µM]
COCCSc1ccccc1C(=O)N1CCCC1,-9.5%,x,42.9%,-8.3%,-0.3%,-26.5%[2.33 µM]
Cc1c(C(=O)N2CCCCC2CCN2CCCC2=O)oc2c(F)cccc12 (stereo not given),9.8%,x,35.6%,-3.4%,-3.4%,6.9%[0.501 µM]
COc1cc(OC)c(N(C)C(=O)c2sc3nc4n(c(=O)c3c2C)CCCCC4)cc1Cl,x,x,19.9%,u,50.1µM*,14.1µM*
Cc1ccc(S(=O)(=O)N2CCN(Cc3ccccc3Cl)CC2)cc1,x,x,u,5.01µM*,44.7µM*,1.26µM*
O=C(NC(=S)Nc1ccc(N2CCOCC2)cc1)c1cncc(Br)c1,56.2µM*,-8.9%,u,-29.1%,u,u
Cc1nnc(N2C(=O)C(O)=C(C(=O)c3ccco3)C2c2ccc(C(C)C)cc2)s1 (stereo not given),56.2µM*,-0.2%,35.7%,u,-11.9%,44.7µM*
CCC1Sc2ccc(S(=O)(=O)CCC(=O)Nc3cccc(Br)c3)cc2NC1=O (stereo not given),10.5%,x,u,25.1µM*,u,-6.0%[59 µM]
S=C1NC(c2cccs2)=CC(c2ccc(Br)cc2)N1 (stereo not given),-20.9%,-8.4%,-16.0%,u,u,15.8µM*
Cn1c(Sc2ccc(C(=O)O)cc2[N+](=O)[O-])nnc1-c1ccccc1,9.7%,13.2%,-2.0%,28.2µM*,-12.7%,0.8%[59 µM]
Clc1cnc(N/N=C/c2cccs2)c(Cl)c1,-10.9%,-5.2%,56.5%,-7.7%,2.1%,35.9%
O=C(CSc1nc(=O)n(Cc2ccccn2)c2c1CCC2)Nc1ccc(F)cc1F,x,-3.4%,7.7%,-17.4%,-6.5%,9.0%
O=C(NCCc1ccc(Cl)cc1)C1CCC(=O)N1C1CCCC1 (stereo not given),4.5%,-1.4%,20.6%,1.7%,-36.9%,44.7µM*
CC1CCN(C(=O)COc2coc(CN3CCc4ccccc43)cc2=O)CC1,x,-2.9%,14.0%,-17.6%,-1.3%,u
N[C@H](CS)C(=O)O,31.6µM*,x,x,x,x,-0.5%[59 µM]
COc1cccc(OC)c1C(=O)Nc1ccc(N2CCCC2)cc1,8.7%,-26.1%,-13.0%,u,u,12.6µM*
N#C/C(=C\c1ccc(N2CCCCC2)o1)C(=O)Nc1cccc(Br)c1,-21.4%,-15.2%,-3.5%,-0.7%,-10.1%,u
Cc1ccc(N2CC(C(=O)Nc3nnc(SCC(=O)N4CCOCC4)s3)CC2=O)cc1 (stereo not given),0.7%,x,35.2%,-8.1%,-1.2%,44.7µM*
CCN(CC)S(=O)(=O)c1ccc(S(=O)(=O)N2CCC(N3CCCCC3)CC2)cc1,6.9%,x,14.4%[57 µM],-1.1%,-7.5%,13.4%
Cc1ccc(NC(=O)COc2coc(CN3CCc4ccccc4C3)cc2=O)c(C)c1,x,6.5%,39.6%,-13.8%,-28.7%,50.1µM*
CCC(=O)Nc1ccc(N2CCN(Cc3ccccc3)CC2)cc1,12.1%,0.8%,26.4%,-16.0%[11.4 µM],-5.8%,50.1µM*
CCN(CC)Cc1cc(C(=O)O)c(-c2ccccc2)o1,6.1%,x,49.2%,-5.8%,-37.8%,x
COc1ccc2[nH]c(C)c(CCN(Cc3cccs3)C(=S)Nc3ccccc3)c2c1,-2.0%,-18.8%,u,u,u,u
COc1ccc(N2CCN(C(=O)c3cc4c(-c5ccc(Cl)cc5)nn(C)c4s3)CC2)cc1,10.7%,x,-1.4%,u,10µM*,35.5µM*
SMILES,Sfp inh,L3MBTL1 block,HP1b binding inh,JMJD2A Tudor,BAZ2B inh,G9a block
CCc1cccc(CC)c1N(COC)C(=O)Cn1c(C)nc2ccccc21,x,x,14.1%,-11.8%,-7.3%,u
CC(C)(C)C(=O)Nc1ccc(N=Nc2ccccc2)cc1,-5.9%,9.0%,9.3%,-31.0%,-3.9%,1.8%
NC(=O)C1CCN(C2=C(Cl)C(=O)c3ccccc3C2=O)CC1,17.8µM*,u,u,-29.3%,25.1µM*,11.2µM*
COc1cccc(N2CCN(C(=O)/C=C/c3ccco3)CC2)c1,8.91µM*,-28.6%,-8.9%,-13.5%,50.1µM*,28.2µM*
COc1ccccc1NC(=O)NCCN1CCNC1=O,4.8%,-6.5%,12.4%,-1.0%,1.3%,14.5%
O=C(NCCCN1CCCC1=O)c1sc2ccccc2c1Cl,7.4%,x,19.7%,-0.7%,0.7%,13.8%
O=c1c2cn[nH]c2[nH]c(=S)n1-c1cccc2ccccc12,-21.9%,-4.3%,14.3%,-33.8%,-7.5%,50.1µM*
Nn1c(SC/C=C/c2ccccc2)nnc1-c1ccncc1,-6.4%,x,20.1%,u,-7.1%,14.1µM*
COc1ccc(C2=Nc3nc(-c4ccccc4)cn3C(c3ccc(OC)cc3)C2)cc1 (stereo not given),-8.7%,-4.6%,39.7%,-17.2%,-1.8%,22.4µM*
Cc1nc(N2CCCC2)c2c(C(=O)N3CCN(c4cccc(Cl)c4)CC3)c(C)oc2n1,x,x,8.7%,-34.3%,-18.2%[57.1 µM],-8.6%[59 µM]
COC(=O)C(C)N1C(=O)S/C(=C\c2cc(C)n(-c3ccccn3)c2C)C1=O (stereo not given),-5.9%,x,0.0%,u,u,56.2µM*
Cc1ccc(C)c2[nH]c(=O)c(CN(Cc3ccc4c(c3)OCO4)Cc3nnnn3Cc3ccco3)cc12,50.1µM*,-6.4%,25.1%,-30.8%,-37.8%,-48.1%[59 µM]
S=C(N=Nc1ccccc1)NNc1ccccc1,-14.4%,u,15.8µM*,25.1µM*,35.5µM*,10µM*
CC1=NN(c2ccc([N+](=O)[O-])cc2)C(=O)/C1=C\N(C)C,7.2%,-7.2%,-4.1%,-22.1%,u,10µM*
Cc1ccc(-n2c(N)c(C(=O)N3CCN(C)CC3)sc2=S)cc1,-93.4%,-6.4%,u,u,-24.3%,2µM*
CCN(c1ccccc1C(=O)O)S(=O)(=O)c1ccc2[nH]c(=O)[nH]c2c1,12.3%,x,21.7%,5.4%,2.5%,u
Cc1ccc(N(C(=O)c2cccc(C)c2)S(=O)(=O)c2ccc(Cl)cc2)cc1,x,x,26.0%,-9.5%,2.0%,14.2%[59 µM]
CCc1ccc(/C=C2/C(=O)N(C)C(=S)N2CC(=O)OC)s1,-19.1%,2.8%,21.1%,-20.4%,-22.3%,35.5µM*
CCS(=O)(=O)N1CCc2cc(C(=O)N3CCN(c4cccc(C(F)(F)F)c4)CC3)ccc21,x,x,10.3%,-35.1%,u,u
C[C@@H]1NC(=O)[C@H](CCCN=C(N)N)NC(=O)c2cc([N+](=O)[O-])cc(I)c2OCC[C@@H](C(=O)NC(CC(=O)O)C(N)=O)NC1=O (stereo not given in full),-11.9%,-2.9%,x,x,-28.2%,39.8µM*
Cc1nc(S(=O)(=O)N2CCN(C3c4ccccc4-c4ccccc43)CC2)cn1C,-4.3%,-8.5%,20.1%,-25.2%,u,x
N#CCNC1CC(=O)N(c2ccc(F)cc2)C1=O (stereo not given),u,0.4%,1.2%,-18.8%,-5.5%,7.94µM*
